Assay outcomes as filed in PubChem BioAssay.
mHTT-CaM PPI inh = mutant huntingtin-calmodulin interaction inhibitors – biochemical, AlphaScreen, primary screen. AlphaScreen His-mHTT/GST-CaM binding, luminescence. inhibition, % at 15 µM. actives 3.6% (n = 190,000). AID 1671202, 2021;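 further: 0% = both proteins with DMSO and 100% = one protein alone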
Pf apPOL inh = Pf-apPOL inhibitors, biochemical, fluorescence. Plasmodium falciparum apicoplast DNA polymerase (apPOL). Recombinant Pf-apPOL, molecular beacon fluorescence, 1.5 h. inhibition, % at 10 µM. actives 0.25% (n = 210,000). AID 1794808, 2022
The depositor's hits bear a star; / = no result given. Only some compounds are listed: those with a hit (about 3.5% of all), similar ones and a draw of the others. No stated cut-off is given here; in the data, active means inhibition above about 50%; inactive means the rest.

SMILES	mHTT-CaM PPI inh	Pf apPOL inh
Cc1ccc(CCNC(=O)CN2N=C(c3ccc(Cl)cc3)CCC2=O)cc1	65*	-13
Cc1noc(C)c1CC(=O)N1CCCCC1CCN1CCCC1 (stereo unspecified)	6	-2
CCCn1ncc(N2CCC(C(=O)NCc3cccnc3)CC2)cc1=O	-11	-7
O=C(CCCSc1ccccc1)N1CCN(c2ccccc2)CC1	2	-26
Cc1cccc(CNC(=O)c2cc(-c3ccncc3)cn2C)c1	12	-5
Cc1ccc(C)n1-c1ccc(C(=O)NN)c(Cl)c1	31	2
CC(=O)Oc1ccc(N2C(=O)CC(Nc3ccc(N4CCOCC4)cc3)C2=O)cc1 (stereo unspecified)	6	1
CCN(CC)c1ccc(Nc2nc(-c3ccc(OC)cc3)cs2)cc1	80*	-2
CN(CCCNC(=O)C1(n2cccc2)CCCCC1)Cc1ccccc1	27	-16
O=C1CCc2cc(NC(=O)c3ccc([N+](=O)[O-])cc3Cl)ccc2N1	-4	-2
COc1ccc(OC)c(NC(=O)c2c(NCc3cccc(OC)c3OC)sc3c2CCC3)c1	59*	-13
COc1ccc(/C=C2/N=C(c3ccc(C)cc3)OC2=O)c(OC)c1OC	0	11
COc1ccc(NC(=O)/C(C#N)=C/c2cc(C)n(-c3ccc(F)cc3)c2C)cc1	1	0
CCOC(=O)c1csc(-c2ccc(C(F)(F)F)cn2)n1	/	-10
Cc1ccc(-c2cc(C(=O)O)c3cc4c(C(=O)O)cc(-c5ccc(C)o5)nc4cc3n2)o1	7	4
O=S(=O)(Nc1cccc2cccnc12)c1ccccc1	74*	-19
O=C(Nc1ccccn1)C1C2CCC3C(CCC21)C3(Cl)Cl (stereo unspecified)	-19	-4
CC1C(=O)N(Cc2cn(CC3CCCCC3)nn2)CCS(=O)(=O)N1Cc1ccc(-c2ccc(F)cc2)cc1 (stereo unspecified)	58*	5
Cn1ccnc1SCC(=O)N1c2ccccc2Sc2ccc(C(F)(F)F)cc21	53*	-1
COc1ccccc1/C=C1\SC(=O)N(CN2CCCC2)C1=O	70*	-3
OC[C@H]1O[C@@H](n2cnc3c(NC4CCCCC4)ncnc32)[C@H](O)[C@@H]1O	/	8
Fc1ccccc1CN1CCc2nc(N3CCOCC3)ncc2C1	6	0
COc1ccc(N=C2NC(=O)/C(=C\c3ccco3)S2)cc1	43	-21
O=C(NCCn1nc(-c2ccccc2)ccc1=O)c1ccc(-n2cccc2)cc1	63*	-6
Cc1ccc(C(=O)CN2C(=C(O)c3ccccc3)C(=O)c3ccccc3S2(=O)=O)c(C)c1	59*	-7
SMILES	mHTT-CaM PPI inh	Pf apPOL inh
CCCN1C(=O)/C(=C2/SC(=N)NC2=O)c2cc(Br)ccc21	5	-1
CC(C)c1ccc(CNC(=O)c2nc3cccnc3n(C)c2=O)cc1	62*	0
C=CCNC(=O)CCN1N=C(c2ccc(C)cc2)CCC1=O	-5	-19
C=CCn1c(=N)n(CCOc2ccc(C)cc2)c2ccccc21	4	-3
O=C(c1ccc(Cn2cncn2)cc1)N1CCN(c2ccc(Cl)cc2)CC1	5	-11
Cc1ccc(C2CCCN2C(=O)c2cc(-c3cccs3)on2)cc1 (stereo unspecified)	8	-2
Cc1nc2c(SCC(=O)Nc3ccc4c(c3)OCO4)nnc(-c3ccccc3)c2s1	30	11
COc1ccccc1N1CCN(CCNC(=O)C(=O)Nc2cccc(Cl)c2C)CC1	-12	-6
Cc1cccc(N2CCN(C(=O)c3ccc4c(c3)N(C)C(=O)C3CCCCN43)CC2)c1C (stereo unspecified)	55*	2
COc1ccc(C=C2c3cc([N+](=O)[O-])cc([N+](=O)[O-])c3-c3c2cc([N+](=O)[O-])cc3[N+](=O)[O-])cc1	100*	1
Cc1ccccc1C(=O)N1CCN(CCc2cn(C)c3ncccc23)CC1	10	-2
O=[N+]([O-])c1cccc(CNc2cccc(F)c2)c1	0	11
N#CCC[C@H]1CC[C@]2(CCCN(Cc3ccccc3)C2)O1	-5	-4
COc1ccc(-c2nc3n(n2)C(c2ccccc2)C2=C(CC(C)(C)CC2=O)N3)cc1 (stereo unspecified)	52*	-4
Nc1ccc2nc(-c3ccc(Oc4ccc(-c5nc6ccc(N)cc6[nH]5)cc4)cc3)[nH]c2c1	65*	0
OC(COCCC12CC3CC(CC(C3)C1)C2)CN1CCN(c2ccccc2F)CC1 (stereo unspecified)	53*	5
CC(C)n1c(C2CCN(S(=O)(=O)c3cccc(F)c3)C2)nc2ccncc21 (stereo unspecified)	6	-1
